Data: PubChem BioAssay (Tox21)
Several values for one entry are separate records, joined by “and”; a condition that tells them apart may be missing. Equal values may be shown once. Results filed as inconclusive are left out. Values without a mark were called inactive. Activity calls are given as the source filed them. Calls follow the shape of the dose curve; as a rule, active = well fitted cell-killing curve with a large enough effect in the repeat runs; inconclusive = weak or mixed curves; inactive = no such curve, though single readings can be large or run the other way.

Assay: qHTS assay to identify small molecule antagonists of the androgen receptor (AR) signaling pathway - cell viability counter screen (AID 743033; also: nearly all actives have a fitted effect of over 45% in size)
Settings: AR-bla HEK293 viability, CellTiter-Glo luminescence, 16 h; series mostly up to 58.5 µM; activity change, negative = cytotoxicity: at the top concentration
Excerpt: National Center for Advancing Translational Sciences [NCATS]
NIH Chemical Genomics Center [NCGC]
U.S. Environmental Protection Agency [EPA]
National Institutes of Environmental Health Sciences [NIEHS]
National Toxicology Program [NTP]
U.S. Food and Drug Administration [FDA]
Androgen receptor (AR), a nuclear hormone receptor, plays a critical role in AR-dependent prostate cancer and other androgen related diseases. Endocrine disrupting chemicals (EDCs) and their interactions with steroid hormone receptors like AR may cause disruption of normal endocrine function as well as interfere with metabolic homeostasis, reproduction, developmental and behavioral functions. To identify the compounds that inhibit AR signaling, GeneBLAzer AR-UAS-bla-GripTite cell line (Invitrogen, Carlsbad, CA, USA) containing a beta-lactamase reporter gene under control of an Upstream Activator Sequence (UAS) stably integrated into HEK293 cells was used to screen the Tox21 10K compound library. The cytotoxicity of the Tox21 compound library against the AR-bla cell line was tested in parallel by measuring the cell viability using CellTiter-Glo assay in the same wells.
Tox21 Assay Protocol Summary:
AR-bla cells were dispensed at 2,000 cells/5 uL of assay medium per well into black wall/clear-bottom 1536-well plates using a Multidrop Combi (ThermoFisher Scientific, Waltham, MA) dispenser. After the assay plates were incubated at a 37C and 5% CO2 for 4 hr, 23 nL of compounds dissolved in DMSO, positive controls or DMSO only was transferred to the assay plate by a Pintool station (Kalypsys, San Diego, CA), followed by addition of 1 uL of agonist (R1881) in culture medium using a Bioraptr Flying Reagent Dispenser (FRD) workstation (Beckman Coulter, Indianapolis, IN, USA). The plates were incubated at a 37C and 5% CO2 for 16 h. After 1 uL of LiveBLAzerTM B/G FRET substrate was added using a Bioraptr FRD, the plates were incubated at room temperature for 2 h and fluorescence intensity was measured by an Envision plate reader (PerkinElmer, Shelton, CT). For cell viability readout that measures cytotoxicity, 4 ul/well of CellTiter-Glo reagent was added into the assay plates using a Bioraptr FRD. After 30 min incubation at room temperature, the luminescence intensity in the plates was measured using a ViewLux (PerkinElmer) plate reader.
% is scaled to controls: 0 for no effect and ±100 for the full control effect; potency is read from the fitted curve at half-maximal effect.

Structure (SMILES) | activity change, negative = cytotoxicity | Potency
CC(C)(C)C(=O)OCOC(=O)C1N2C(=O)CC2S(=O)(=O)C1(C)C (stereo not given) | 13.3% | 
O=C(NO)C1(NS(=O)(=O)c2ccc(Oc3ccc(F)cc3)cc2)CCOCC1 | 12% | 
N/C(=N\N=C\c1ccc(Cl)cc1)N/N=C/c1ccc(Cl)cc1 | 3.57% | 
Cc1cc(N)c(S(=O)(=O)O)cc1Cl | 0.0461% [at 78.9 µM] | 
Cc1cccc2c1cc1ccc3cccc4ccc2c1c34 | 0.281% [at 78.9 µM] | 
CC(C)OC(=O)c1cc2c(OCC(O)CNC(C)(C)C)cccc2[nH]1 (stereo not given) | 0.6% | 
CC[C@H](c1ccc(O)cc1)[C@@H](CC)c1ccc(O)cc1 | 0.924% [at 27 µM] | 
CCCCCOC(=O)CCCC | 0.463% | 
C[C@]12CCC(=O)C=C1CC[C@@H]1[C@@H]2[C@@H](O)C[C@@]2(C)[C@H]1CC[C@]2(O)C(=O)COC(=O)CCC(=O)O | 6.78% | 
O=C(OCC1CO1)C1CCCCC1C(=O)OCC1CO1 (stereo not given) | -9.8% | 
CC1=NC(C)OC1C (stereo not given) | 1.01% | 
Clc1ccc2n[nH]nc2c1 | 2.51% | 
CSc1ccc(C(=O)c2[nH]c(=O)[nH]c2C)cc1 | -8.94% | 
NNc1nc(-c2ccc(N)cc2)cs1 | -10.7% | 
CCc1cc(Cc2cc(CC)c(N)c(CC)c2)cc(CC)c1N | -26.8% | 
C[C@@H](NCCCc1cccc(C(F)(F)F)c1)c1cccc2ccccc12 |  | 19 µM (active)
CCC1=C[C@@H]2CN(C1)Cc1c([nH]c3ccccc13)[C@@](C(=O)OC)(c1cc3c(cc1OC)N(C)[C@H]1[C@@](O)(C(=O)OC)[C@H](OC(C)=O)[C@]4(CC)C=CCN5CC[C@]31[C@@H]54)C2 | 18.4% | 
CCCCCCCCCCCCCC[P+](CCCC)(CCCC)CCCC (tested in a mixture with another compound) |  | 0.983 µM (active)
CC(C)CCCCCCCCCCCCCCC(=O)O | 6.02% | 
Fc1ccc([C@@H]2CCNC[C@H]2COc2ccc3c(c2)OCO3)cc1 |  | 8.49 µM (active)

Structure (SMILES) | activity change, negative = cytotoxicity | Potency
CCc1oc2ccccc2c1C(=O)c1cc(Br)c(O)c(Br)c1 | -16.1% | 
CCN(C(=O)c1cc(C)cc(OC[C@H](C)Nc2ccncc2)c1)C(C)C | 0.707% | 
Cc1cccc(CN2CCN(C(c3ccccc3)c3ccc(Cl)cc3)CC2)c1 (stereo not given) | -3.77% [at 27 µM] | 
CCC(C)(C)C1CCCCC1OC(C)=O (stereo not given) | 3.28% | 
O=C(Nc1cccc(C(F)(F)F)c1)c1cc(Br)cc(Br)c1O |  | 4.25 µM (active) and 4.36 µM (active)
CC(C)(C)CC(C)(C)c1ccc(OCCOCC[N+](C)(C)Cc2ccccc2)cc1 |  | 21.3 µM (active) and 7.75 µM (active)
O=C1Cc2cc(CCN3CCN(c4nsc5ccccc45)CC3)c(Cl)cc2N1 |  | inactive
C=C(C)C(=O)OCC[N+](C)(C)C | -1.52% | 
[Cl][Bi]([Cl])([c]1ccccc1)([c]1ccccc1)[c]1ccccc1 |  | 12.2 µM (active)
ON=C1CCCC1 | 7.28% [at 78.9 µM] | 
O=C(O)c1cc(O)c2c(c1)C(=O)c1cccc(O)c1C2=O | -0.237% [at 78.9 µM] | 
C[C@@H]1C[C@H]2[C@@H]3CCC4=CC(=O)C=C[C@]4(C)[C@@]3(Cl)[C@@H](O)C[C@]2(C)[C@@]1(OC(=O)c1ccco1)C(=O)CCl | -5.94% [at 27 µM] | 
Nc1c(Cl)cc(Cl)cc1Cl | 1.09% | 
CCCCC(CC)COP(=O)(O)OCC(CC)CCCC (stereo not given) | -28.6% | 
CCCCCCCCn1sc(Cl)c(Cl)c1=O |  | 6.16 µM (active)
O=C(Nc1cccc([N+](=O)[O-])c1)c1cc2ccccc2cc1O |  | 1.38 µM (active)
Cc1[nH]nc2c1N=C(c1ccccc1Cl)c1cc([N+](=O)[O-])ccc1N2 |  | 43.6 µM (active)
CCCC(c1cc(C(C)(C)C)c(O)cc1C)c1cc(C(C)(C)C)c(O)cc1C |  | 22.1 µM (active)
CCCCCCCC[P+](CCCCCCCC)(CCCCCCCC)CCCCCCCC |  | 0.971 µM (active)
CC(C)(C)c1ccc(C(=O)O)cc1 | 6.3% | 
